{
  "source": "PubChem BioAssay",
  "key": {"[1]": {"assay": "viability loss in pontine glioma line – cell-based, SU-DIPG-XIII, MIPE4.0, CellTiter-Glo, qHTS, dose response (AID 1347061; cut-off not given, nearly all actives have AC50 up to about 37 µM;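 also: cells exposed to compound for 48 hours before readout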)", "conditions": "CellTiter-Glo ATP luminescence"}, "[2]": {"assay": "viability loss in pontine glioma line – cell-based, JHH-DIPG-1, MIPE4.0, CellTiter-Glo, qHTS, dose response (AID 1347062; cut-off not given, nearly all actives have AC50 up to about 27 µM;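 as to AC50: cells exposed to compound for two days before readout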)", "conditions": "JHH-DIPG-1 viability, CellTiter-Glo ATP luminescence"}, "[3]": {"assay": "viability loss in pontine glioma line – cell-based, SU-DIPG-IV, MIPE4.0, CellTiter-Glo, qHTS, dose response (AID 1347063);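 also: compound exposure lasted 48 hours before the viability readout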", "conditions": "CellTiter-Glo ATP luminescence"}, "[4]": {"assay": "growth inhibition of DIPG cells – cell-based, MIPE4.0 library, CellTiter-Glo luminescence, qHTS (AID 1347066);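 also: cells exposed to compound for 48 hours before readout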", "conditions": "SU-DIPG-VI viability, CellTiter-Glo ATP luminescence"}, "[5]": {"assay": "JHH-DIPG-1 glioma cell viability, MIPE5.0 library, CellTiter-Glo luminescence, qHTS (AID 1347067; cut-off not given, nearly all actives have AC50 up to about 26 µM;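 also: cells exposed to compound for 48 hours before readout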)", "conditions": "JHH-DIPG-1 glioma viability, CellTiter-Glo ATP luminescence"}, "[6]": {"assay": "growth inhibition of DIPG cells – cell-based, MIPE5.0 library, qHTS (AID 1347068; cut-off not given, nearly all actives have IC50 up to about 30 µM)", "conditions": "SU-DIPG-XXV viability"}, "[7]": {"assay": "viability loss with induced miR-34 in A549 – imaging, A549 dox-inducible miR-34, nuclei and caspase counts, primary screen (AID 1347080;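 active = compounds whose cell count with miR-34 switched on is under 0.7 times the count with it off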)", "conditions": "A549 miR-34 inducible, Hoechst nuclei count, 48 h"}, "[8]": {"assay": "MELAS cybrid and Rieske KO viability enhancers – cell-based, MELAS cybrids, Rieske KO mouse fibroblasts, CellTiter-Glo, primary screen (AID 1508586;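 active = mean z-score across replicates of 1.96 or higher in either the MELAS or the Rieske mutant cell line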;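 also: z relative to plate mean and SD of compound and empty wells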)", "conditions": "low glucose"}, "[9]": {"assay": "compounds altering HSF1 focus formation in cells – imaging, Selleck Cancer Library (AID 1347162; in the data active = plate-normalised HSF1 focus index below about 0.46)", "conditions": "human cells, HSF1 nuclear foci imaging, at 10 µM; SSMD: measured here: HSF1 foci SSMD mean; cell count: measured here: cell number; plate-normalised HSF1 focus index: stronger effect = lower value"}, "[10]": {"conditions": "stronger effect = lower value, cell number ratio, induced over uninduced"}, "[11]": {"conditions": "measured here: relative caspase fold change +Dox/-Dox"}, "[12]": {"conditions": "measured here: total cells with miR-34 induction, stronger effect = lower value"}, "[13]": {"conditions": "measured here: total cells without miR-34 induction"}, "[14]": {"conditions": "MELAS cybrid survival, CellTiter-Glo 48 h, stronger effect = higher value"}, "[15]": {"conditions": "Rieske KO mouse fibroblast survival, CellTiter-Glo 72 h"}},
  "note": "Several values for one entry are separate records, joined by “and”; a condition that tells them apart may be missing. Identical values can stand only once. Inconclusive results are not listed. Activity calls are given as the source filed them. Unless noted, the limit is not given here; nearly all actives have AC50 up to about 30 µM.",
  "data": [
    {"compound": "CNC(=O)CN1CCC(Oc2cc3c(Nc4cccc(Cl)c4F)ncnc3cc2OC)CC1", "values": [
      {"measurement": "outcome", "setting": "[1]", "result": "inactive"},
      {"measurement": "outcome", "setting": "[2]", "result": "inactive"},
      {"measurement": "outcome", "setting": "[3]", "result": "inactive"},
      {"measurement": "outcome", "setting": "[4]", "result": "inactive"},
      {"measurement": "outcome", "setting": "[5]", "result": "inactive"},
      {"measurement": "outcome", "setting": "[6]", "result": "inactive"},
      {"measurement": "fold change", "setting": "[7]; [10]", "result": "0.965 (inactive)"},
      {"measurement": "fold change", "setting": "[7]; [11]", "result": 1.05},
      {"measurement": "cell count", "setting": "[7]; [12]", "result": 5230},
      {"measurement": "cell count", "setting": "[7]; [13]", "result": 5420},
      {"measurement": "z-score", "setting": "[8]; [14]", "result": "-0.464 (inactive)"},
      {"measurement": "z-score", "setting": "[8]; [15]", "result": -0.429}
    ]},
    {"compound": "CC1(C)C(=O)N(CCN2CCC(C(=O)c3ccc(F)cc3)CC2)c2ccccc21", "values": [
      {"measurement": "outcome", "setting": "[1]", "result": "inactive"},
      {"measurement": "outcome", "setting": "[2]", "result": "inactive"},
      {"measurement": "outcome", "setting": "[3]", "result": "inactive"},
      {"measurement": "fold change", "setting": "[7]; [10]", "result": "0.986 (inactive)"},
      {"measurement": "fold change", "setting": "[7]; [11]", "result": 1.27},
      {"measurement": "cell count", "setting": "[7]; [12]", "result": 7420},
      {"measurement": "cell count", "setting": "[7]; [13]", "result": 7530}
    ]},
    {"compound": "C[C@H](NCc1ccc2c(c1)nc(NC(=O)c1ccc(-c3cn[nH]c3)s1)n2CCc1ccccc1)C(C)(C)C", "values": [
      {"measurement": "AC50", "setting": "[1]", "result": "2.96 µM (active)"},
      {"measurement": "AC50", "setting": "[2]", "result": "1.05 µM (active)"},
      {"measurement": "AC50", "setting": "[3]", "result": "1.32 µM (active)"},
      {"measurement": "AC50", "setting": "[4]", "result": "5.26 µM (active)"}
    ]},
    {"compound": "CC(O)C1C(=O)N2C(C(=O)O)=C(SC3CNC(C(=O)N(C)C)C3)C(C)C12", "note": "(configuration not stated)", "values": [
      {"measurement": "outcome", "setting": "[1]", "result": "inactive"},
      {"measurement": "outcome", "setting": "[2]", "result": "inactive"},
      {"measurement": "outcome", "setting": "[3]", "result": "inactive"},
      {"measurement": "outcome", "setting": "[4]", "result": "inactive"},
      {"measurement": "fold change", "setting": "[7]; [10]", "result": "0.9 (inactive) and 0.956 (inactive)"},
      {"measurement": "fold change", "setting": "[7]; [11]", "result": "2.32 and 0.899"},
      {"measurement": "cell count", "setting": "[7]; [12]", "result": "9280 and 7430"},
      {"measurement": "cell count", "setting": "[7]; [13]", "result": "10300 and 7780"},
      {"measurement": "z-score", "setting": "[8]; [14]", "result": "-0.432 (inactive)"},
      {"measurement": "z-score", "setting": "[8]; [15]", "result": 0.361}
    ]},
    {"compound": "NC1CCC(Nc2nc(Nc3ccc(C(=O)N4CCCCC4)cc3)c3ncn(-c4cccc(F)c4)c3n2)CC1", "note": "(configuration not stated)", "values": [
      {"measurement": "outcome", "setting": "[1]", "result": "inactive"},
      {"measurement": "outcome", "setting": "[2]", "result": "inactive"},
      {"measurement": "outcome", "setting": "[3]", "result": "inactive"},
      {"measurement": "outcome", "setting": "[4]", "result": "inactive"}
    ]},
    {"compound": "Cc1ccn(-c2ccc(-c3ncco3)cc2)c(=O)c1-c1ccc2nc(N)ncc2c1", "values": [
      {"measurement": "outcome", "setting": "[1]", "result": "inactive"},
      {"measurement": "outcome", "setting": "[2]", "result": "inactive"},
      {"measurement": "outcome", "setting": "[3]", "result": "inactive"},
      {"measurement": "outcome", "setting": "[4]", "result": "inactive"},
      {"measurement": "outcome", "setting": "[5]", "result": "inactive"}
    ]},
    {"compound": "CCCCCCCCCCCCCCCC(=O)OC[C@@H](NC(=O)C(Cl)Cl)[C@H](O)c1ccc([N+](=O)[O-])cc1", "values": [
      {"measurement": "outcome", "setting": "[1]", "result": "inactive"},
      {"measurement": "outcome", "setting": "[2]", "result": "inactive"},
      {"measurement": "outcome", "setting": "[3]", "result": "inactive"},
      {"measurement": "outcome", "setting": "[4]", "result": "inactive"}
    ]},
    {"compound": "Nc1nc2[nH]cc(CCc3ccc(C(=O)N[C@@H](CCC(=O)O)C(=O)O)cc3)c2c(=O)[nH]1", "values": [
      {"measurement": "outcome", "setting": "[1]", "result": "inactive"},
      {"measurement": "outcome", "setting": "[2]", "result": "inactive"},
      {"measurement": "outcome", "setting": "[3]", "result": "inactive"},
      {"measurement": "outcome", "setting": "[4]", "result": "inactive"},
      {"measurement": "outcome", "setting": "[5]", "result": "inactive"},
      {"measurement": "outcome", "setting": "[6]", "result": "inactive"},
      {"measurement": "fold change", "setting": "[7]; [10]", "result": "1.36 (inactive)"},
      {"measurement": "fold change", "setting": "[7]; [11]", "result": 0.473},
      {"measurement": "cell count", "setting": "[7]; [12]", "result": 3100},
      {"measurement": "cell count", "setting": "[7]; [13]", "result": 2280},
      {"measurement": "SSMD", "setting": "[9]", "result": -2.05},
      {"measurement": "cell count", "setting": "[9]", "result": 7280},
      {"measurement": "plate-normalised HSF1 focus index", "setting": "[9]", "result": "0.87 (inactive)"},
      {"measurement": "z-score", "setting": "[8]; [14]", "result": "-0.725 (inactive)"},
      {"measurement": "z-score", "setting": "[8]; [15]", "result": -0.391}
    ]},
    {"compound": "CC(NCc1ccc2c(c1)nc(NC(=O)c1ccc(-c3cn[nH]c3)s1)n2CC(C)(C)O)C(C)(C)C", "note": "(configuration not stated)", "values": [
      {"measurement": "AC50", "setting": "[1]", "result": "3.32 µM (active)"},
      {"measurement": "AC50", "setting": "[2]", "result": "0.332 µM (active)"},
      {"measurement": "AC50", "setting": "[3]", "result": "0.833 µM (active)"},
      {"measurement": "AC50", "setting": "[4]", "result": "5.9 µM (active)"}
    ]},
    {"compound": "N#CC[C@H](C1CCCC1)n1cc(-c2ncnc3[nH]ccc23)cn1", "values": [
      {"measurement": "outcome", "setting": "[1]", "result": "inactive"},
      {"measurement": "outcome", "setting": "[2]", "result": "inactive"},
      {"measurement": "outcome", "setting": "[3]", "result": "inactive"},
      {"measurement": "outcome", "setting": "[4]", "result": "inactive"},
      {"measurement": "outcome", "setting": "[6]", "result": "inactive"},
      {"measurement": "SSMD", "setting": "[9]", "result": 3.63},
      {"measurement": "cell count", "setting": "[9]", "result": 7430},
      {"measurement": "plate-normalised HSF1 focus index", "setting": "[9]", "result": "1.23 (inactive)"}
    ]},
    {"compound": "C[C@H](NCc1ccc(OCc2cccc(F)c2)cc1)C(N)=O", "values": [
      {"measurement": "AC50", "setting": "[1]", "result": "18.7 µM (active)"},
      {"measurement": "AC50", "setting": "[2]", "result": "4.69 µM (active)"},
      {"measurement": "AC50", "setting": "[3]", "result": "9.35 µM (active)"},
      {"measurement": "AC50", "setting": "[4]", "result": "14.8 µM (active)"}
    ]}
  ]
}
